Measurements from PubChem BioAssay (NCI).
The panel holds about 79,000 compounds, 15% with a hit somewhere; the sample as a whole holds those more often. Active and inactive are the calls of the source. Cut-off read from the data, not from the text of the source: active = growth inhibition above about 70%; inactive = the rest.

Key:
[1] = NCI Yeast Anticancer Drug Screen. Data for the rad50 strain (AID 155);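 note: 0% = growth of vehicle-only cultures of the same strain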; settings: S. cerevisiae rad50 strain growth inhibition, hits give high values
Method in brief: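 Readout: growth inhibition relative to vehicle-treated cultures. Compound exposure was carried out in a genetically defined yeast strain deficient in DNA damage repair.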

[2] = NCI Yeast Anticancer Drug Screen. Data for the mec2-1 strain (AID 157); settings: S. cerevisiae mec2-1 strain, hits give high values
Method in brief: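 Readout is yeast growth inhibition, normalised to vehicle-treated controls, in the mec2-1 strain exposed to compound.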

[3] = NCI Yeast Anticancer Drug Screen. Data for the sgs1 mgt1 strain (AID 161);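 note: 0% = growth of cultures given vehicle only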; settings: S. cerevisiae sgs1 mgt1 strain, hits give high values
Method in brief: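 This yeast growth screen uses a strain with defined DNA-repair lesions; compound-treated growth is compared with vehicle-treated growth.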

[4] = NCI Yeast Anticancer Drug Screen. Data for the cln2 rad14 strain (AID 165);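 note: 0% = growth equal to vehicle treated cultures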; settings: S. cerevisiae cln2 rad14 strain, hits give high values
Method in brief: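 Relative to vehicle controls, growth inhibition of compound-treated cln2 rad14 yeast was recorded.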

[5] = NCI Yeast Anticancer Drug Screen. Data for the bub3 strain (AID 167); settings: S. cerevisiae bub3 mutant strain, hits give high values
Method in brief: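 Readout: yeast growth inhibition, expressed relative to vehicle-only wells. The test organism is a mutant strain from a panel with lesions in DNA repair or checkpoint genes.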

[6] = NCI Yeast Anticancer Drug Screen. Data for the mlh1 rad18 strain (AID 175); settings: S. cerevisiae mlh1 rad18 strain growth inhibition, hits give high values
Method in brief: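 Test agents were incubated with a yeast strain of defined genotype (DNA damage repair defect). Inhibition of growth was derived by comparison with vehicle-exposed cultures.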

[7] = at 5.0 µM (retest, dose inferred, filed as 0.5)
[8] = at 50.0 µM (retest, dose inferred, filed as 5.0)

Measured: growth inhibition

COc1ccc(/C=C2\CCC/C(=C\c3ccc(OC)cc3)C2=O)cc1
inactive: [1]; [7] 26% | [1]; [8] -17% | [1]; at 50.0 µM -5.5% | [2]; [7] -9% | [2]; [8] -17% | [2]; at 50.0 µM -11.3% | [3]; [7] 2% | [3]; [8] -17% | [3]; at 50.0 µM -2.1% | [4]; [7] -21% | [4]; [8] -20% | [4]; at 50.0 µM -72.2% | [5]; [7] -5% | [5]; [8] -5% | [5]; at 50.0 µM 1.05% | [6]; [7] -8% | [6]; [8] -14% | [6]; at 50.0 µM 9.55%

COC(=O)C1=C(C)NC(C)=C([N+](=O)[O-])C1c1cccc(N=O)c1 (stereo not given)
active: [1]; at 50.0 µM 74.2% | [2]; [8] 98% | [2]; at 50.0 µM 72.1% | [3]; [8] 86% | [3]; at 50.0 µM 89.8% | [5]; [8] 93% | [5]; at 50.0 µM 90.2% | [6]; [8] 97% | [6]; at 50.0 µM 84.4%
inactive: [1]; [7] 22% | [1]; [8] 68% | [2]; [7] 16% | [3]; [7] 27% | [4]; [7] 28% | [4]; [8] 45% | [4]; at 50.0 µM 57.2% | [5]; [7] 26% | [6]; [7] 33%

CC(=O)C(C(=O)CCSCCO)C(SCCO)c1ccc(Cl)c(Cl)c1 (stereo not given)
active: [2]; at 50.0 µM 79% | [3]; [8] 81% | [3]; at 50.0 µM 71.8% | [5]; [8] 70% | [6]; [8] 73% | [6]; at 50.0 µM 73.8%
inactive: [1]; [7] -1% | [1]; [8] 64% | [1]; at 50.0 µM 59.4% | [2]; [7] -3% | [2]; [8] 63% | [3]; [7] -1% | [4]; [7] -4% | [4]; [8] 55% | [4]; at 50.0 µM 40.1% | [5]; [7] -6% | [5]; at 50.0 µM 62.4% | [6]; [7] -3%

O=[N+]([O-])c1cc(F)c(Sc2cc(Br)c([N+](=O)[O-])cc2F)cc1Br
inactive: [1]; [7] 1% | [1]; [8] -16% | [1]; at 50.0 µM 8.85% | [2]; [7] -1% | [2]; [8] -8% | [2]; at 50.0 µM 9.55% | [3]; [7] -1% | [3]; [8] -7% | [3]; at 50.0 µM 3.05% | [4]; [7] 1% | [4]; [8] -21% | [4]; at 50.0 µM 43.5% | [5]; [7] 6% | [5]; [8] -3% | [5]; at 50.0 µM 28.9% | [6]; [7] 0% | [6]; [8] -4% | [6]; at 50.0 µM 19.9%

COc1ccc(CCN2CC(=O)N3CSCC3C2=O)cc1OC (stereo not given)
inactive: [1]; [7] 6% | [1]; [8] 24% | [1]; at 50.0 µM 66.7% | [2]; [7] 5% | [2]; [8] 16% | [2]; at 50.0 µM 7.05% | [3]; [7] 9% | [3]; [8] 27% | [3]; at 50.0 µM 34.8% | [4]; [7] 4% | [4]; [8] 27% | [4]; at 50.0 µM 25.4% | [5]; [7] 3% | [5]; [8] 28% | [5]; at 50.0 µM 21.8% | [6]; [7] -1% | [6]; [8] 14% | [6]; at 50.0 µM 37.2%

C/C(=N\NC(=S)N1CCC(O)CC1)c1ccccn1
inactive: [1]; [7] 14% | [2]; [7] 14% | [3]; [7] 40% | [4]; [7] 16% | [5]; [7] 39% | [6]; [7] 28%
active: [1]; [8] 93% | [1]; at 50.0 µM 99% | [2]; [8] 94% | [2]; at 50.0 µM 99.5% | [3]; [8] 99% | [3]; at 50.0 µM 99.2% | [4]; [8] 95% | [4]; at 50.0 µM 98.2% | [5]; [8] 97% | [5]; at 50.0 µM 98.8% | [6]; [8] 98% | [6]; at 50.0 µM 98.8%

CCCCCCCCCCCCCCC(O)C(=O)O (stereo not given)
inactive: [1]; [7] -6% | [1]; [8] -27% | [1]; at 50.0 µM 68.7% | [2]; [7] -2% | [2]; [8] -31% | [3]; [7] -7% | [3]; [8] -33% | [3]; at 50.0 µM 33% | [4]; [7] -1% | [4]; [8] -42% | [4]; at 50.0 µM 11.4% | [5]; [7] -1% | [5]; [8] -28% | [6]; [7] -2% | [6]; [8] -27%
active: [2]; at 50.0 µM 88.1% | [5]; at 50.0 µM 96.4% | [6]; at 50.0 µM 73.5%

O=C(c1ccc(Cl)c([N+](=O)[O-])c1)c1ccc(Cl)c([N+](=O)[O-])c1
inactive: [1]; [7] 21% | [1]; at 50.0 µM 59% | [2]; [7] 12% | [3]; [7] 13% | [4]; [7] 1% | [4]; at 50.0 µM 39.5% | [5]; [7] -8% | [6]; [7] 24%
active: [1]; [8] 93% | [2]; [8] 94% | [2]; at 50.0 µM 93.4% | [3]; [8] 90% | [3]; at 50.0 µM 85% | [4]; [8] 80% | [5]; [8] 95% | [5]; at 50.0 µM 96.2% | [6]; [8] 96% | [6]; at 50.0 µM 96.7%

COc1ccc(C2CC(c3c(O)ccc4ccccc34)=NN2)cc1OC (stereo not given)
inactive: [1]; [7] -4% | [2]; [7] -3% | [3]; [7] -6% | [4]; [7] -11% | [5]; [7] 8% | [6]; [7] -1%
active: [1]; [8] 97% | [1]; at 50.0 µM 89.2% | [2]; [8] 97% | [2]; at 50.0 µM 91.8% | [3]; [8] 97% | [3]; at 50.0 µM 90.4% | [4]; [8] 97% | [4]; at 50.0 µM 90.2% | [5]; [8] 96% | [5]; at 50.0 µM 90.5% | [6]; [8] 97% | [6]; at 50.0 µM 89.7%

O=c1[nH]c(CN2CCCCC2)nn1-c1ccccc1
inactive: [1]; [7] -1% | [1]; [8] 3% | [1]; at 50.0 µM 8.25% | [2]; [7] 0% | [2]; [8] 3% | [2]; at 50.0 µM 10.1% | [3]; [7] -1% | [3]; [8] 1% | [3]; at 50.0 µM 9.75% | [4]; [7] 4% | [4]; [8] -1% | [4]; at 50.0 µM 69.4% | [5]; [7] 0% | [5]; [8] -4% | [5]; at 50.0 µM 14.6% | [6]; [7] -2% | [6]; [8] 1% | [6]; at 50.0 µM 2.45%
